An excerpt weighted towards active compounds, which were near 21% of everything screened.
Giardia FBPA inh = inhibitors of Giardia lamblia fructose-1,6-bisphosphate aldolase. 0.71% of 290,000 active. A8B2U2. AID 2451. purified Giardia FBPA. Potency, µM (doses to about 59.6 µM), hits mostly inhibitors; further: nearly all actives have a fitted effect of over 55% in size
Target sequence (A8B2U2 whole entry, looked up): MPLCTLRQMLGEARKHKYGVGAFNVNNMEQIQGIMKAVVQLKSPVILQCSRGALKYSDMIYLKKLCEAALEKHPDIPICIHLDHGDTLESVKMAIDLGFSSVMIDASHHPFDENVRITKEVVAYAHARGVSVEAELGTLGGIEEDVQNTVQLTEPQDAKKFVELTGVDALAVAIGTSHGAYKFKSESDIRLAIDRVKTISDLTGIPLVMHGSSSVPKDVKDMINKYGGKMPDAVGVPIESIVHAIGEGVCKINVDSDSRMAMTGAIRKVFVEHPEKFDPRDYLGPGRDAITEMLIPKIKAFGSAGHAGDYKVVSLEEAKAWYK
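Giardia FBPA (40 nM reagent) was preincubated 10 min at RT with compound (up to 57.5 uM final), then substrate plus GAPDH/TPI/NAD/arsenate coupling system with diaphorase/resazurin was added; resorufin fluorescence (525/598 nm) was read after 20 min.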
Pf growth 48h = inhibits P. falciparum growth in the first generation, 48 h; P. falciparum luciferase growth in erythrocytes, 48 h; Potency, µM (doses to about 28.7 µM), usual class: inhibitors; 5.9% of 310,000 active; AID 504832
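Compounds are pin-transferred into medium, infected erythrocytes (2% hematocrit, 0.1% parasitemia final) are added, and plates sit one parasite generation at 37 C in 5% CO2. Detection reagent is then added and luminescence measured.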
Cycloheximide cs = counter-screen for Shiga toxin inhibitors: cycloheximide protein synthesis inhibition. cell reporter, cycloheximide protein synthesis inhibition counterscreen. 12% of 300,000 active. AID 2314. max response, %; in the data active means max response mostly above about 13%, no sharp cut-off; inactive means mostly below about 14%; further: read at 38.3 µM for the half of the compounds with a filed dose
NS1 function inh = influenza NS1 inhibition | Potency, µM (top dose mostly 46.1 µM) | 0.4% of 270,000 active | AID 2326; calls by dose curve; further: actives are rising curves; nearly all actives have a fitted effect of over 50% in size
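OD600 was taken as the measure of yeast growth restored by compound in an NS1-expressing S. cerevisiae strain. Cells had been washed out of glucose medium and diluted 1:100 into galactose -URA medium, pH 6.0.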
Shiga inhibitor = inhibitors of Shiga toxin in Vero cells. Vero cells, Shiga toxin protein synthesis inhibition reporter. inhibition, % at 38.7 µM. 9.2% of 290,000 active. AID 2315; in the data active means inhibition mostly above about 28%, no sharp cut-off; inactive means mostly below about 43%
Pf growth 96h = P. falciparum growth inhibition at 96 hours. P. falciparum luciferase reporter growth, 96 h. 6.9% of 320,000 active. Potency, µM (titrated, usually from 28.7 µM), most hits filed as inhibitors. AID 504834
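Delayed-death screen, second-generation endpoint: infected erythrocytes, 2% hematocrit, 0.05% parasitemia final; 96 hours at 37 C, 5% CO2; luciferase detection reagent; luminescence decrease equals reduced growth.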
Numbers stand for hits; . = inactive; ? = inconclusive; / = no result shown; + = active, no number; [ ] = remark or other dose. Unless noted, the call rests on the fitted dose curve; in most records, active means well fitted curve in the direction sought with a large enough effect; inconclusive means small, poorly fitted or top-dose-only effect, or another doubt; inactive means no such curve, though single readings can be large; an effect the other way counts as inactive or inconclusive.

SMILES	Giardia FBPA inh	Pf growth 48h	Cycloheximide cs	NS1 function inh	Shiga inhibitor	Pf growth 96h
COc1ccc2c(Cl)c(C(=O)NN)sc2c1	.	.	.	.	.	?
COc1cc(COc2ccc3c(C)c(Cc4ccccc4)c(=O)oc3c2)cc(OC)c1OC	.	8.3µM	.	.	.	?
Cc1cc(NC(=O)Nc2cccc3ccccc23)no1	.	.	.	.	.	.
CCN1C(=O)[C@H]2[C@H]3[C@H](O)[C@H](O)C/C(=N/O[C@@H](C)CN4CCCCc5nc(C)c(C)cc54)[C@@H]3CC[C@@H]2C1=O	.[12.9 µM]	/	/	/	/	/
COc1ccc(CNC(=O)CSc2nc3cccnc3s2)cc1	.	.	15.0	.	.	.
Cc1cccc([C@H](NC(=O)OC(C)(C)C)C(=O)OC(C)(C)C)c1	/	.	/	/	/	?
Cc1occc1-c1nnc(SCC(=O)N2CCc3ccccc32)o1	.	.	.	.	.	5.2µM
COc1ccc(C)cc1S(=O)(=O)N(CC(=O)Nc1cccc([N+](=O)[O-])c1)c1cc(C)cc(C)c1	.	?	.	.	.	?
CC(=O)C1=C(C)N(Cc2ccccc2)C(=O)N[C@H]1c1ccco1	.[12.9 µM]	.	.	.	.	.
COc1ccccc1N1C(=O)CC(N2CCN(c3ccc([N+](=O)[O-])cc3)CC2)C1=O (configuration not stated)	.	.	.	.	.	.
CC(=O)c1cccc(NC(=O)CSc2ccc(-c3sc(C)nc3C)nn2)c1	/	.	.	.	.	13µM
CCC1=NN=C(c2ccc(F)cc2)C(c2c[nH]c3ccccc23)N1O (configuration not stated)	.	?	.	.	74	.
N#Cc1ccccc1OCCn1cncn1	.	.	.	.	.	.
CS(=O)(=O)Cc1nc2ccccc2oc1=O	?	?	.	.	.	6.6µM
COc1cccc([C@@H]2Oc3ccc(OC)cc3C[C@H]2O)c1	.	/	/	/	/	/
COc1ccc(S(=O)(=O)N2CCN(C(=O)c3ccc(C)o3)CC2)cc1	.	?	.	.	.	?
Cc1ccc(C)c(C(=O)COC(=O)c2cc([N+](=O)[O-])ccc2N2CCOCC2)c1	/	?	/	/	/	14.7µM
O=[N+]([O-])c1cccc(NN=Nc2ccccc2)c1	.	.	29	.	40	?
CCc1ccccc1N(CC(=O)NC1CCCC1)C(=O)CNC(=O)c1cccs1	.	.	.	.	.	.
COc1ccc(C(=O)NC(=S)Nc2nc(C)cc(C)n2)cc1Br	.	.	21	.	.	?
COc1ccc2nc3sc(C(=O)N4CCN(C)CC4)cc3cc2c1	.	.	15	.	.	.
COc1ccc(NC(=O)/C(Cl)=C(/Cl)S(=O)Cc2ccccc2)cn1 (configuration not stated)	.	15µM	48	.	.	/
CCC1C(=NO)C(CC)C(c2ccccc2)NC1c1ccccc1 (configuration not stated)	.	12µM	.	.	.	.
Cc1c(C#N)c2ccccc2n1CC(=O)NC(C)c1ccccc1 (configuration not stated)	.	2.9µM	.	.	.	/
CCOC(=O)C1=C(C)N(c2ccccc2)C(=O)/C1=C\c1ccco1	.	.	.	.	.	?
SMILES	Giardia FBPA inh	Pf growth 48h	Cycloheximide cs	NS1 function inh	Shiga inhibitor	Pf growth 96h
NC(=O)c1nsc(C(=O)N(c2ccccc2)C(C(=O)NC2CCCCC2)c2ccc(O)cc2)c1N (configuration not stated)	.	?	.	.	.	10µM
Cc1ccc(C)c(-c2csc(Nc3ncccn3)n2)c1	.	.	.	.	.	.
NC(=O)CSc1nnc(-c2ccccn2)n1N	.	.	.	.	.	.
S=C(NCCc1ccccc1)Nc1ccc(Br)cn1	.	.	.	.	.	8.3µM
O=C(CCc1ccccn1)N1CCCC(CNS(=O)(=O)c2cccs2)C1 (configuration not stated)	.	.	.	.	.	?
Cc1cc(SCC(=O)N/N=C/c2ccc(O)c(O)c2O)c(C)cc1Br	3.5µM	13µM	.	.	.	/
CCS(=O)(=O)N1Cc2ccccc2CC1C(=O)Nc1ccc(C)cc1 (configuration not stated)	.	.	.	.	.	/
Cc1cc(C(=O)OCC(=O)c2cccc([N+](=O)[O-])c2)c2cccc(C)c2n1	.	?	.	.	.	0.41µM
O=C(Nc1ccc(C(=O)N2CCN(c3ccc(F)cc3)CC2)cc1)C1=CSCCO1	.	?	.	.	.	?
COc1ccccc1NC(=O)C(C)Sc1nc2ccccc2c(=O)n1CC1CCCO1 (configuration not stated)	/	10µM	/	/	/	?

Screens: PubChem BioAssay, National Center for Advancing Translational Sciences (NCATS)
